Assay results from the supplement of paper PMC11732987, “Enantioselective OTUD7B fragment discovery through chemoproteomics screening and high-throughput optimisation” (Communications Chemistry, 2025).

Assays:
Assay in all cases: log2 ratio of Biotin-Ahx-Ub-VS probe labelling (fragment/DMSO); higher = less target engagement (more negative = stronger competition), active = hit call of the paper (q ≤ 0.05, log2 ratio ≤ -1)
Conditions in all cases: compound concentration: 200 uM; treatment time: 3 h
USP9X = USP9X (UniProt Q93008)
Sequence of USP9X (Q93008 whole entry, the tested form may be a part): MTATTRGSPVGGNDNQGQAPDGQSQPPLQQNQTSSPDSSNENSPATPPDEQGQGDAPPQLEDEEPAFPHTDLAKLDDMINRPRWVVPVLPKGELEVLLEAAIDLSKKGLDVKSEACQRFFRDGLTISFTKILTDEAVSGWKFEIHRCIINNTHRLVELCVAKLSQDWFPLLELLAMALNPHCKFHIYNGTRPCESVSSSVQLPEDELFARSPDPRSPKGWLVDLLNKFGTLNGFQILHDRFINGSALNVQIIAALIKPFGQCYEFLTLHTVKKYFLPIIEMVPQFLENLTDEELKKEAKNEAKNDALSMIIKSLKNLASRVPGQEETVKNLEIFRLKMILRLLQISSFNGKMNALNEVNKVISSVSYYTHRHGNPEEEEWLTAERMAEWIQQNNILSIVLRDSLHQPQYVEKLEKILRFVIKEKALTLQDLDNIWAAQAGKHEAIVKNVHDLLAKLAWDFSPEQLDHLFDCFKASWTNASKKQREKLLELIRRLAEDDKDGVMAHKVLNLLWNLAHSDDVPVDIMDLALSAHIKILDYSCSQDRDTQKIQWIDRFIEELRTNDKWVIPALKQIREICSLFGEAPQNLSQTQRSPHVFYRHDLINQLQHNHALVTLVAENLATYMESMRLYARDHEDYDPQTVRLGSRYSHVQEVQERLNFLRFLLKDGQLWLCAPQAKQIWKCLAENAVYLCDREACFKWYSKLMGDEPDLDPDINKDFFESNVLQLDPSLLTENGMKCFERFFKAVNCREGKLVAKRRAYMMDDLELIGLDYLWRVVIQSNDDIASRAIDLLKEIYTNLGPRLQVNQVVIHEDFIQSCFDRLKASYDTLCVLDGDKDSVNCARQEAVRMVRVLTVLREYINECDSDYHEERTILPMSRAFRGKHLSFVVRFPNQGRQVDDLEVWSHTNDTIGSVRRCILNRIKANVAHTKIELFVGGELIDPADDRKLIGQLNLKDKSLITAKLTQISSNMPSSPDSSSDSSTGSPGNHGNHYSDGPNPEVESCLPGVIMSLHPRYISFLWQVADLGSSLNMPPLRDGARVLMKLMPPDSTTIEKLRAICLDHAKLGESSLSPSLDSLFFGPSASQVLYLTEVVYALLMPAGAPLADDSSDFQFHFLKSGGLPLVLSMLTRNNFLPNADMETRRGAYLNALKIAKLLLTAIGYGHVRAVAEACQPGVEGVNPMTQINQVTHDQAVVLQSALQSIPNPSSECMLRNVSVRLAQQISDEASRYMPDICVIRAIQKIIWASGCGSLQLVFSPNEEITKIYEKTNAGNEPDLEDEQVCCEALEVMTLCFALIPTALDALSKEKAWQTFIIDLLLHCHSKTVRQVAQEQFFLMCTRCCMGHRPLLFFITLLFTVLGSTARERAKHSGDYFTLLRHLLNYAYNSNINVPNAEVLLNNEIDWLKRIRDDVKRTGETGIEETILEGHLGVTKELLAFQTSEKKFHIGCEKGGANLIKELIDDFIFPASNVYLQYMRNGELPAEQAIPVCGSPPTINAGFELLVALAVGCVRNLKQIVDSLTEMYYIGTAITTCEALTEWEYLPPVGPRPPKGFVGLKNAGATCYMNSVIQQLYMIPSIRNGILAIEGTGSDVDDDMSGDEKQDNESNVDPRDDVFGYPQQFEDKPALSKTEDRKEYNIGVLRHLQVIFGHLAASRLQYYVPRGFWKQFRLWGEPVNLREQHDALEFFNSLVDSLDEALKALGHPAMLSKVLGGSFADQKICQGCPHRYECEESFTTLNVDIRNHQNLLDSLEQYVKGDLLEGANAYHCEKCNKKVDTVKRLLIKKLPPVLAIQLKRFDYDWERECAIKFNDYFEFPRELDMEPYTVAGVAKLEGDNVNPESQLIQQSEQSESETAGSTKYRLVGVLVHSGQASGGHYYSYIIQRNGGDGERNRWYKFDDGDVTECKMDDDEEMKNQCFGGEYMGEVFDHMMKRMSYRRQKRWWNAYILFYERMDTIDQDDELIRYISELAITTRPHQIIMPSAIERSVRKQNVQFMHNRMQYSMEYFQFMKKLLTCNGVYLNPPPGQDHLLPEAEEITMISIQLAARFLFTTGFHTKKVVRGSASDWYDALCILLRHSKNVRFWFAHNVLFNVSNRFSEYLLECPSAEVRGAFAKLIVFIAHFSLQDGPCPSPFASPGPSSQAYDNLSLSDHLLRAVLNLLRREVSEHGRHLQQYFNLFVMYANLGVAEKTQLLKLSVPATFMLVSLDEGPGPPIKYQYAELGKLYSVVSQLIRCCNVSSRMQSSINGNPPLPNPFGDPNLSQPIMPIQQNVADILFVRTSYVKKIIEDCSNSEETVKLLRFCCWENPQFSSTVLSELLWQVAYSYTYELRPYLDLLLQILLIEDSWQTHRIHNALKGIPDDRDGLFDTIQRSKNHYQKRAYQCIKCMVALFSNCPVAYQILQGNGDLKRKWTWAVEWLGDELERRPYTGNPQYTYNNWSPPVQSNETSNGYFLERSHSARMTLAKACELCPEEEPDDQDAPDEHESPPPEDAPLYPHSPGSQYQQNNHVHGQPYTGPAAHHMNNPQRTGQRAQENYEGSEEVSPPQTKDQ
How it was run: (§1)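 HEK293T lysate (495 µg per sample, in Tris/CHAPS/IGEPAL buffer with protease inhibitors) was exposed in triplicate for 3 h to fragment at 200 µM or to vehicle, then to Biotin-Ahx-Ub-VS at 0.5 µM final for 1 h. Labelled DUBs were enriched on NeutrAvidin, digested with LysC and trypsin, and analysed by diaPASEF LC-MS/MS. Spectronaut label-free quantities were normalised to the global median, and values are average log2 ratios of fragment over vehicle from an unpaired t-test. Only proteins with ≥2 unique peptides were used.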

UniProt O00487 = biological target: UniProt O00487
Sequence of UniProt O00487 (O00487 whole entry): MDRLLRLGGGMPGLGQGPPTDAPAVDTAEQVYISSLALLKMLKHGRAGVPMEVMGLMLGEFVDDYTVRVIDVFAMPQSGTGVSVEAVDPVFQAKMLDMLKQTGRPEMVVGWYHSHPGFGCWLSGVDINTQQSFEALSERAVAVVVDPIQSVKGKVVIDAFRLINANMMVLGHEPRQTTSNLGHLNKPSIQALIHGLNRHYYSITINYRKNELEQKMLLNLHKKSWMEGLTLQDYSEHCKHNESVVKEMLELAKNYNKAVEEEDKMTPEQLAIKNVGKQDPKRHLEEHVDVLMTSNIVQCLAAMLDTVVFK
How it was run: as §1

UniProt O00507 = biological target: UniProt O00507
How it was run: as §1

UniProt P51784 = biological target: UniProt P51784
Sequence of UniProt P51784 (P51784 whole entry): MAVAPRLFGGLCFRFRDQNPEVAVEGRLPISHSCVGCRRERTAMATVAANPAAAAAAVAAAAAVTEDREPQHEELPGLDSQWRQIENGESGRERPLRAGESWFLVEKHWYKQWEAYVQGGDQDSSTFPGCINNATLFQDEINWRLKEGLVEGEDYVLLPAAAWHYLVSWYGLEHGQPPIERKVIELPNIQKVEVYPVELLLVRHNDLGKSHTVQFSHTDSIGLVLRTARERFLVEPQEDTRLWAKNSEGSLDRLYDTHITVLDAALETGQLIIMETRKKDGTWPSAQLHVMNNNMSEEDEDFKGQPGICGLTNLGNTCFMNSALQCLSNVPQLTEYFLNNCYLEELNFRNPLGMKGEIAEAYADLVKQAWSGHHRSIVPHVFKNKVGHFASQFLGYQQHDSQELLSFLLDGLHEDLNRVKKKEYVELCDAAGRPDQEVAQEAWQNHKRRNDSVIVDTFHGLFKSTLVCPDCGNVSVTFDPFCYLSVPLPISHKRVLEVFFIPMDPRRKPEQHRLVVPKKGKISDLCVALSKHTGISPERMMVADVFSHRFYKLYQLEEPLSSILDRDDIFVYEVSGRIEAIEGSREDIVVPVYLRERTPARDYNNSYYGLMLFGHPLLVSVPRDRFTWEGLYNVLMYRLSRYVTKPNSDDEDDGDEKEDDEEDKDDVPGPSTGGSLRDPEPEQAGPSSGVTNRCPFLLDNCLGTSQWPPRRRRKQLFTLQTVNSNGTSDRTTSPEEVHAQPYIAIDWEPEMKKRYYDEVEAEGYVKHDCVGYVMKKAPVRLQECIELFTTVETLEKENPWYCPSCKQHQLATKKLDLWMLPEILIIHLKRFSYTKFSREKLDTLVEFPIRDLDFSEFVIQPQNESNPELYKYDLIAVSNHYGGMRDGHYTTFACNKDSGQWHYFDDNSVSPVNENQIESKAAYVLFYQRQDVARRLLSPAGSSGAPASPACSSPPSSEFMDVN
How it was run: as §1

UniProt Q5T2D3 = biological target: T1, UniProt Q5T2D3
T1 sequence (whole entry): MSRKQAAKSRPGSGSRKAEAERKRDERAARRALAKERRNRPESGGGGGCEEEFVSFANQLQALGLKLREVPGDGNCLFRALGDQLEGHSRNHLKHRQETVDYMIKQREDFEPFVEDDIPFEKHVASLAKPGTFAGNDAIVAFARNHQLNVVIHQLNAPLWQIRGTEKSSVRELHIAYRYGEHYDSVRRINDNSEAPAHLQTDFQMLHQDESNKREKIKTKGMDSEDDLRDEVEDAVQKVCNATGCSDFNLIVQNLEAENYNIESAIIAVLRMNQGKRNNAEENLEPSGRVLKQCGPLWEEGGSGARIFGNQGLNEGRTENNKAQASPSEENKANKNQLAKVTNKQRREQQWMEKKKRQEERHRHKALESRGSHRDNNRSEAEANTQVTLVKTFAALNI
How it was run: as §1

UniProt Q8TE49 = biological target: T2, UniProt Q8TE49
T2 sequence (whole entry): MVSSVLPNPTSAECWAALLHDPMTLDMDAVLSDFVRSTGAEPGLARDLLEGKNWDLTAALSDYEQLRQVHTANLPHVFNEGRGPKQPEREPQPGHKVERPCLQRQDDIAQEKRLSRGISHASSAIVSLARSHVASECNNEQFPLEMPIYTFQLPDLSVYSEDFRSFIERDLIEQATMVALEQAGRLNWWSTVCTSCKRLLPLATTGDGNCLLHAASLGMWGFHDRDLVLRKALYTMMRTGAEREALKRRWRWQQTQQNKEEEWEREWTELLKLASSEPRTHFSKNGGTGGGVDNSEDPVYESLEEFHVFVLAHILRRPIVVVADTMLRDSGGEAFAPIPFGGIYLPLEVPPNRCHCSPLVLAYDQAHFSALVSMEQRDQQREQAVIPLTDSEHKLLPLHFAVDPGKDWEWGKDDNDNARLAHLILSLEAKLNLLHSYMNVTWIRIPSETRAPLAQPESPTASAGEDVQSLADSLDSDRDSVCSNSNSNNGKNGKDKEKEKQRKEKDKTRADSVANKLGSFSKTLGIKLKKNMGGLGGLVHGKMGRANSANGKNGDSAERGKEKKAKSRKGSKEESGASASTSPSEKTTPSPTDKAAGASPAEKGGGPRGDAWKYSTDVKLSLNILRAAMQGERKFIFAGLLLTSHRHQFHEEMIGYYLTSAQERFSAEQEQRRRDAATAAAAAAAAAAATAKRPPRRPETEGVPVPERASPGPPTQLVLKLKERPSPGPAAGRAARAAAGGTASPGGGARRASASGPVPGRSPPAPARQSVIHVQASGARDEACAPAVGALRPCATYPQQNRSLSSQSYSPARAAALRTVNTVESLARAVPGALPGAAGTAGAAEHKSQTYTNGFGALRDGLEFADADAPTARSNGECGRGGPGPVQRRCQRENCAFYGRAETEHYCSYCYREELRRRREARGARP
How it was run: as §1

UniProt Q9P2H5 = biological target: T3, UniProt Q9P2H5
T3 sequence (whole entry): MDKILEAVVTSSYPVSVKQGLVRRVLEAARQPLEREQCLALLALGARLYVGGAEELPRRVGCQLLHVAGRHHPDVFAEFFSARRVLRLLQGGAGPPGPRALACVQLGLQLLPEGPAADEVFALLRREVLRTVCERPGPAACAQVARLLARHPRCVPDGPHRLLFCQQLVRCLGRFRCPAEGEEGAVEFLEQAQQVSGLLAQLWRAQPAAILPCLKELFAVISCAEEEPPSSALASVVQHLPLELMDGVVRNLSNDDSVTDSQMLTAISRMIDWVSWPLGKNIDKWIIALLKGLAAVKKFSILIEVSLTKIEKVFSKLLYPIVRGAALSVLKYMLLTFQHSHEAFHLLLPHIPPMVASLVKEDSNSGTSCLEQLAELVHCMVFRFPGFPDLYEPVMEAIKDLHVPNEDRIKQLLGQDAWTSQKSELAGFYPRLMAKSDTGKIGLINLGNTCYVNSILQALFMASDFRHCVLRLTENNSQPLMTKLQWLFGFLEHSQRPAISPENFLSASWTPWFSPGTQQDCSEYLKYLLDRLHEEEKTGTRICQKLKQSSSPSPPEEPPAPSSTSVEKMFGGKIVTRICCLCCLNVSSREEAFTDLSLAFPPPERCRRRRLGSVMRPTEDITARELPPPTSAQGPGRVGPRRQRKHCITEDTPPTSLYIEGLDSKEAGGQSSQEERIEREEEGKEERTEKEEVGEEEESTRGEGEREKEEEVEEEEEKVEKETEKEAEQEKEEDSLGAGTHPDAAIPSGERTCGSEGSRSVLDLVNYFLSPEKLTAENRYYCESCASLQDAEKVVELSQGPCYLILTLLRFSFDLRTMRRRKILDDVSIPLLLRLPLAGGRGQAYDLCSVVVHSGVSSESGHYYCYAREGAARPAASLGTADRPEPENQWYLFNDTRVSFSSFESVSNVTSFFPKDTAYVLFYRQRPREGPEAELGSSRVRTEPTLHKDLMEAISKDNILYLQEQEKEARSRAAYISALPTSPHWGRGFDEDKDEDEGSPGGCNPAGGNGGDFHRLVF
How it was run: as §1

UniProt Q9UGI0 = biological target: T4, UniProt Q9UGI0
T4 sequence (whole entry): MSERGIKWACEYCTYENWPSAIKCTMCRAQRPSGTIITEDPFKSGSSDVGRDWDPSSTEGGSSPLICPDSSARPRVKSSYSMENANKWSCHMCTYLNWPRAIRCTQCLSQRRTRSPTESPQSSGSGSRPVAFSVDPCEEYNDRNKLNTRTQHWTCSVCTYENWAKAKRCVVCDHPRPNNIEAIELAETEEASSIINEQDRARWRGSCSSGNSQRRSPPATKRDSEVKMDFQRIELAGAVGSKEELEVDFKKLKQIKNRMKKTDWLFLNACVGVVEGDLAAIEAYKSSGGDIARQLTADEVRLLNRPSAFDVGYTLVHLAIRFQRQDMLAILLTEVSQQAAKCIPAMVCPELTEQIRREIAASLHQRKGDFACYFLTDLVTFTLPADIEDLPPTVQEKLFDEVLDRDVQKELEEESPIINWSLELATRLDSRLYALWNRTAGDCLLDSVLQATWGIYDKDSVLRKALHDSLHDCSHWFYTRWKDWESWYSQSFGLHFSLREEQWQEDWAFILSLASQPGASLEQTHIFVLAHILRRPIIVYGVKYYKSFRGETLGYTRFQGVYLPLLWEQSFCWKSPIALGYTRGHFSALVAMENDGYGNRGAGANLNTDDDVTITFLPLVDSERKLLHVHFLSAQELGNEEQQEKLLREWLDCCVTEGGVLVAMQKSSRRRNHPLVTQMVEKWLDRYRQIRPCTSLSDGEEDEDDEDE
How it was run: as §1

YOD1 = biological target: T5, YOD1 (UniProt Q5VVQ6)
T5 sequence (whole entry): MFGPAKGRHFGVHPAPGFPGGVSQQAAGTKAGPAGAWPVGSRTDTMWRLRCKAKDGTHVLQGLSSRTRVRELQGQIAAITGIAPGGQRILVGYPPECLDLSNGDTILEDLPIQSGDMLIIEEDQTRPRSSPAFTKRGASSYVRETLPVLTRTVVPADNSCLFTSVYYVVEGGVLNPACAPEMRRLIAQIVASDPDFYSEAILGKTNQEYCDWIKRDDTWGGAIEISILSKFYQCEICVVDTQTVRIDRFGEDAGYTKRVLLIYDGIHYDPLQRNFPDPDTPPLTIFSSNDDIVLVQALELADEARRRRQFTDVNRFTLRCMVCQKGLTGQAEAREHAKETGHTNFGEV
How it was run: as §1

Measured: log2 ratio of Biotin-Ahx-Ub-VS probe labelling

Cl.Cn1nccc1C(NC(=O)CCl)c1ccccc1 (centres undefined)
inactive: USP9X -0.0773 | UniProt O00487 -0.0868 | UniProt O00507 0.249 | UniProt P51784 -0.121 | UniProt Q5T2D3 -0.172 | UniProt Q8TE49 -0.655 | UniProt Q9P2H5 -0.154 | UniProt Q9UGI0 -0.583 | YOD1 0.125
